The entries come from a sample that favours hits as a whole.
HT1080NT lethal: kills 2HG-producing HT-1080-NT fibrosarcoma cells; AID 686970; Potency, µM (highest dose often 46.1 µM), inactives show at the top dose activity, negative = less viability, hits mostly cytotoxic; HT-1080-NT fibrosarcoma viability, CellTiter-Glo ATP luminescence, 48 h; 360,000 tested, 1.6% active;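 also: NT is the 2HG producing partner of a matched IDH1 knockdown line; potency is read from the fitted curve at half-maximal effect; 0% = DMSO-treated cells and -100% = media-only wells without cells; nearly all actives have a fitted effect of over 55% in size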
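A 48-hour cytotoxicity screen used HT-1080-NT cells plated 2 hours before compound delivery. ATP-based CellTiter-Glo luminescence measured viability, normalized to DMSO and no-cell controls.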
ALOX12 inh: blocks human arachidonate 12S-lipoxygenase; 580,000 tested, 1.1% active; Potency, µM (series often up to 108 µM), without a hit: top-dose activity change, negative = inhibition, actives largely listed as inhibitors; P18054; AID 1671190; purified 12hLO, xylenol orange hydroperoxide absorbance; also: potency is read from the fitted curve at half-maximal effect
Target sequence (P18054 whole entry, looked up): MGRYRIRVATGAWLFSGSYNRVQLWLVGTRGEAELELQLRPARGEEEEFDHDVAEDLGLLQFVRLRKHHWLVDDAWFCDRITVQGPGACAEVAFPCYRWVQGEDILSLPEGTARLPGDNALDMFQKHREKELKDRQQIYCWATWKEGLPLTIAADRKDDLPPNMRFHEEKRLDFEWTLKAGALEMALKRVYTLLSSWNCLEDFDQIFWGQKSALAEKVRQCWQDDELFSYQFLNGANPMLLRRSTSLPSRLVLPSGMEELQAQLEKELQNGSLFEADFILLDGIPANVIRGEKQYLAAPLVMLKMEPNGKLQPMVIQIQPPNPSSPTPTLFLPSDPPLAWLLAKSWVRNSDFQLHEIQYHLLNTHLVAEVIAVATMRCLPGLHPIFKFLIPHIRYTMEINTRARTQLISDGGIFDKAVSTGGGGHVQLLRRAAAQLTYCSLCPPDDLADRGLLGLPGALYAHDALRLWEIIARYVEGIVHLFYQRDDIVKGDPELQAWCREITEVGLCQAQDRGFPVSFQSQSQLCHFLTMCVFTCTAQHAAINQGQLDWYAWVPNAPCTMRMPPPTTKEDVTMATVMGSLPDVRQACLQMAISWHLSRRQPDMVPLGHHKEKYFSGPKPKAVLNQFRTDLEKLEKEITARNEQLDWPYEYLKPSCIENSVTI
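Hydroperoxide product was detected by ferrous iron/xylenol orange as the 573 to 405 nm absorbance ratio. Arachidonic acid at 40 uM (final) was turned over for 30 min at room temperature by 150 nM human 12hLO, pH 7.0 Hepes buffer, after 15 min compound preincubation.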
TDP1 cell noCPT: qHTS for Inhibitors of human tyrosyl-DNA phosphodiesterase 1 (TDP1): qHTS in cells in absence of CPT; DT40 Tdp1-/- hTDP1 cells, no CPT, ATP luminescence, 48 h; Potency, µM (doses to about 46.2 µM), inactives show top-dose activity change, negative = growth inhibition, most hits filed as inhibitors; 420,000 tested, 15% active; AID 686978, 2013; also: potency is read from the fitted curve at half-maximal effect; nearly all actives have a fitted effect of over 55% in size
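Luminescent ATP content (CellTiter-Glo) served as the growth readout. Knockout chicken DT40 cells expressing human TDP1 were exposed to compounds without camptothecin for a minimum 48 hr at 37 °C.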
HT1080 IDH1KD tx: HT-1080 IDH1 knockdown cell toxicity (counter line) | 360,000 tested, 2% active | HT-1080 IDH1 knockdown viability, ATP luminescence, 48 h | Potency, µM (doses to about 46.1 µM), without a hit: at the top dose activity, negative = toxicity, usual class: cytotoxic | AID 686971;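 also: potency is read from the fitted curve at half-maximal effect; 0% = DMSO wells and -100% = cell-free medium wells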
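Viability of IDH1-knockdown HT-1080 fibrosarcoma cells was assessed by CellTiter-Glo after 48 h at 37 °C with titrated compound; concentration-effect curves were classified by fit quality and response size.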
IL-1B inflam inh: blocks inflammasome-driven IL-1 beta release; THP-1 LPS/ATP IL-1B secretion, AlphaLISA, 16 h; active compounds read low; activity change, % at 57.5 µM; 360,000 tested, 4.7% active; AID 743279; in the data active = activity change below about -50%; inconclusive = mostly about -30% to -49%
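Secreted IL-1B measured by AlphaLISA bead assay after 16 h compound exposure of THP-1 cells; compounds (final up to 57.5 uM) added 1 h before LPS (250 ng/mL) and ATP (1.25 mM) stimulation; lower signal means less secretion.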
TDP1 cell CPT: DT40-hTDP1 cell growth loss with CPT. chicken DT40 Tdp1-/-;hTDP1 cells + 20 nM CPT, ATP luminescence, 48 h. Potency, µM (titrated, usually from 46.2 µM), without a hit: top-dose activity change, negative = growth inhibition, most hits filed as inhibitors. 420,000 tested, 12% active; also: potency is read from the fitted curve at half-maximal effect; nearly all actives have a fitted effect of over 55% in size
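Cell growth measured by CellTiter-Glo luminescence after a minimum 48 h, 37 C compound exposure with 20 nM CPT in Tdp1-knockout DT40 cells stably expressing hTDP1, seeded 400/well; qHTS titration format.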
Active calls of the source: *; ! = not active in a repeat; [ ] = dose if it differs, or a comment. Unless noted, calls follow the shape of the dose curve; as a rule, active = well fitted curve in the direction sought with a large enough effect; inconclusive = small, poorly fitted or top-dose-only effect, or another doubt; inactive = no such curve, though single readings can be large; an effect the other way counts as inactive or inconclusive. Unless noted, % is scaled to controls: 0 for no effect and ±100 for the full control effect.

`CC(C)(C)c1ccc(/C=C/C(=O)c2ccc(NC3=NCCCS3)cc2)cc1` gave HT1080NT lethal inconclusive, ALOX12 inh -24%, TDP1 cell noCPT inconclusive, HT1080 IDH1KD tx inconclusive, IL-1B inflam inh -100* and TDP1 cell CPT 23µM*.
CCOC(=O)C1=C(COc2ccccc2)NC(=O)NC1c1ccc2ccccc2c1 (stereo not drawn) was read as HT1080NT lethal inconclusive, ALOX12 inh inconclusive, TDP1 cell noCPT 21µM*, HT1080 IDH1KD tx -13%, IL-1B inflam inh -5 and TDP1 cell CPT 18µM*.
O=c1n(Cc2ccccc2Cl)c2sc3c(c2c2ncnn12)CCCC3 was read as HT1080NT lethal -4%, ALOX12 inh 8%, TDP1 cell noCPT inconclusive, HT1080 IDH1KD tx 0%, IL-1B inflam inh -14 and TDP1 cell CPT inconclusive.
`O=C(Nc1ccncc1)c1cc(S(=O)(=O)N2CCCCC2)ccc1Cl` gave HT1080NT lethal -29%, ALOX12 inh -2%, TDP1 cell noCPT inconclusive, HT1080 IDH1KD tx -12%, IL-1B inflam inh 25 and TDP1 cell CPT 9.2µM*.
For Cn1c(=O)c2cc3ccccc3nc2n(C)c1=O the results were HT1080NT lethal 13%, ALOX12 inh 0%, TDP1 cell noCPT -15%, HT1080 IDH1KD tx 11%, IL-1B inflam inh -10 and TDP1 cell CPT 0%.
Screening Cc1ccc(-n2c(Cc3ccccc3)nnc2SCc2nc(-c3cccs3)no2)cc1C returned ALOX12 inh -16%, TDP1 cell noCPT 23µM* and TDP1 cell CPT inconclusive.
Screening COCc1c(C(=O)Nc2ccc(S(=O)(=O)C(F)F)cc2)oc2ccccc12 returned ALOX12 inh -16%.
For Cc1ccccc1-n1nnnc1SCC(=O)N(Cc1ccco1)C1=CCCCC1 the results were ALOX12 inh 8.9µM*.
`O=C1c2ccccc2C(=O)N1/N=C/c1ccc(O)c(O)c1` gave HT1080NT lethal -7%, ALOX12 inh 22µM*, TDP1 cell noCPT -20%, HT1080 IDH1KD tx -9%, IL-1B inflam inh 20 and TDP1 cell CPT -26%.
Screening CCNC(=O)O[C@@H]1CO[C@H]2[C@@H]1OC[C@@H]2Nc1nccc(-c2ccc(-c3ccccc3)cc2)n1 returned ALOX12 inh -1%.
Screening O=C1C=CC(=Nc2ccc3c(c2)Cc2cc(F)ccc2-3)O1 returned HT1080NT lethal -5%, ALOX12 inh inconclusive, TDP1 cell noCPT 7.3µM*, HT1080 IDH1KD tx 2%, IL-1B inflam inh -12 and TDP1 cell CPT 5.2µM*.
CC(C)C(=O)NC(=S)N(Cc1ccccc1)Cc1ccccc1 was read as HT1080NT lethal -1%, ALOX12 inh -18%, TDP1 cell noCPT 16µM*, HT1080 IDH1KD tx -4%, IL-1B inflam inh -17 and TDP1 cell CPT inconclusive.
COc1ccccc1CNS(=O)(=O)c1ccc(-c2cnc(C3CC3)o2)cc1 was read as HT1080NT lethal 4.6µM*, ALOX12 inh 36%, TDP1 cell noCPT 0.58µM*, HT1080 IDH1KD tx inconclusive, IL-1B inflam inh 29 and TDP1 cell CPT 0.92µM*!.
`CCCCN1C(=O)[C@@H]2C[C@@H](O)CN2C2(CN(C3CCCC3)C2)C1=O` gave ALOX12 inh 62%[176 µM].
`COc1cc(Cl)cc(/C=N\NC(=O)c2ccc3c(c2)OCO3)c1O` gave HT1080NT lethal 9.2µM*, ALOX12 inh inconclusive, TDP1 cell noCPT -97%, HT1080 IDH1KD tx 9.2µM*, IL-1B inflam inh 104 and TDP1 cell CPT inconclusive.
`CN[C@H](C(=O)N[C@H]1C[C@@](O)(C(=O)N[C@@H](Cc2cccs2)C(N)=O)C[C@@H](O)[C@@H]1O)C(C)C` gave ALOX12 inh 19%.
For COc1ccc(/C=C/C(=O)c2ccc(C(C)(C)C)cc2)c(OC)c1OC the results were ALOX12 inh -2%.
N[C@](CC1c2ccccc2Oc2ccccc21)(C(=O)O)[C@@H]1C[C@@H]1C(=O)O was read as ALOX12 inh inconclusive, TDP1 cell noCPT -4% and TDP1 cell CPT -5%.
Cn1c(N)c(C(=O)COC(=O)c2cc(C(F)(F)F)nc3ccccc23)c(=O)n(Cc2ccccc2)c1=O was read as HT1080NT lethal -3%, TDP1 cell noCPT inconclusive, HT1080 IDH1KD tx 2%, IL-1B inflam inh 11 and TDP1 cell CPT 23µM*.
`Cc1cccc(C)c1OCC(=O)NCc1nnc(SCC(=O)NC2CCCCC2C)n1C` (stereo not drawn) gave HT1080NT lethal 5%, ALOX12 inh 7.1µM*, TDP1 cell noCPT -8%, HT1080 IDH1KD tx 12%, IL-1B inflam inh 5 and TDP1 cell CPT -20%.
For CC1(C)CC(NC(=O)CCNC(=O)c2ccc(C(C)(C)C)cc2)CC(C)(C)N1 the results were ALOX12 inh -3%.
For CCCCN(C)C(=O)c1sc(=O)n(Cc2ccccc2C#N)c1C the results were HT1080NT lethal 10%, ALOX12 inh -4%, TDP1 cell noCPT inconclusive, HT1080 IDH1KD tx 2%, IL-1B inflam inh -7 and TDP1 cell CPT 13µM*.
Screening O=C(CSc1nnc(C23CC4CC(CC(C4)C2)C3)o1)Nc1ccc(N2CCOCC2)c(Cl)c1 returned HT1080NT lethal 15%, ALOX12 inh -9%, TDP1 cell noCPT 18µM*, HT1080 IDH1KD tx inconclusive, IL-1B inflam inh 18 and TDP1 cell CPT inconclusive.
For COc1ccc2cc(C(=O)NCc3ccc4c(c3)CCN4C(=O)c3ccc(F)cc3)[nH]c2c1 the results were ALOX12 inh -30%, TDP1 cell noCPT 18µM* and TDP1 cell CPT 21µM*.
For Cc1sc(NC(=O)C(C)C)c(C(=O)Nc2ccccc2)c1C the results were HT1080NT lethal -6%, ALOX12 inh -34%, TDP1 cell noCPT 15µM*, HT1080 IDH1KD tx 9%, IL-1B inflam inh 15 and TDP1 cell CPT inconclusive.
Screening COC(=O)c1cccc(N2C(=O)C[C@](Sc3ccc(OC)cc3)(C(=O)N3CCN(c4ncccn4)CC3)[C@H]2c2ccc(OC)cc2)c1 returned ALOX12 inh 10%.
For Nc1nc(N)c2cc(S(=O)(=O)c3cccc(C(F)(F)F)c3)ccc2n1 the results were HT1080NT lethal 13µM*, ALOX12 inh -13%, TDP1 cell noCPT 0.92µM*, HT1080 IDH1KD tx 10µM*, IL-1B inflam inh 21 and TDP1 cell CPT 3.7µM*.
Screening C#CCOCCOCCOCCNc1nc(N2CCOCC2)nc(N2CCN(C(=O)CCCCCCCCCCNC(=O)[C@@H](CCC(=O)O)n3cc(CCCCCN)nn3)CC2)n1 returned HT1080NT lethal 8%, ALOX12 inh inconclusive, TDP1 cell noCPT 13%, HT1080 IDH1KD tx 16%, IL-1B inflam inh 13 and TDP1 cell CPT 2%.
